# Experimental data: the supplement of paper PMC8728848
# Many of the other results were omitted from the sample, so the strongest signals are more common in it than they were.
# B1: ERGIC1-EDTA (Homo sapiens), Q969X5 (protein)
# chain: MKFLVNVALVFMVVYISYIYAAAHMHHHHHHDYDIPTTENLYFQGSEVVNELYVDDPDKDSGGKIDVSLNISLPNLHCELVGLDIQDEMGRHEVGHIDNSMKIPLNNGAGCRFEGQFSINKVPGNFHVSTHSATAQPQNPDMTHVIHKLSFGDTLQVQNIHGAFNALGGADRLTSNPLASHDYILKIVPTVYEDKSGKQRYSYQYTVANKEYVAYSHTGRIIPAIWFRYDLSPITVKYTE
# What was measured:
# Experiment in all cases: glycan array binding signal (z-score within array); higher = stronger binding
# Conditions in all cases: glycan notation: IUPAC condensed, linker removed
# Fuc(a1-2)Gal(b1-4)Glc = biological target: Fuc(a1-2)Gal(b1-4)Glc
# How it was run: (§1)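 Negative Z-scores can be read as non-binding. The Z-score is calculated within each array and then averaged across arrays of one protein sequence at different concentrations or buffers and across linkers. Arrays, 3228 in all, were curated from the Consortium for Functional Glycomics database and kept only where the protein sequence was available.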
# [1] = biological target: Fuc(a1-2)Gal(b1-4)GlcNAc(b1-2)[Fuc(a1-2)Gal(b1-4)GlcNAc(b1-4)]Man(a1-3)[Fuc(a1-2)Gal(b1-4)GlcNAc(b1-2)Man(a1-6)]Man(b1-4)GlcNAc(b1-4)GlcNAc
# How it was run: as §1
# [2] = biological target: Fuc(a1-2)Gal(b1-4)GlcNAc(b1-6)GalNAc
# How it was run: as §1
# [3] = biological target: Fuc(a1-2)Gal(b1-4)[Fuc(a1-3)]GlcNAc(b1-2)[Fuc(a1-2)Gal(b1-4)[Fuc(a1-3)]GlcNAc(b1-4)]Man(a1-3)[Fuc(a1-2)Gal(b1-4)[Fuc(a1-3)]GlcNAc(b1-2)Man(a1-6)]Man(b1-4)GlcNAc(b1-4)GlcNAc
# How it was run: as §1
# [4] = biological target: Fuc(a1-2)[Gal(a1-3)]Gal(b1-4)GlcNAc
# How it was run: as §1
# [5] = biological target: Fuc(a1-2)[Gal(a1-3)]Gal(b1-4)GlcNAc(b1-2)Man
# How it was run: as §1
# [6] = biological target: Fuc(a1-2)[GalNAc(a1-3)]Gal(b1-3)GlcNAc
# How it was run: as §1
# [7] = biological target: Fuc(a1-2)[GalNAc(a1-3)]Gal(b1-4)GlcNAc(b1-2)Man(a1-3)[Fuc(a1-2)[GalNAc(a1-3)]Gal(b1-4)GlcNAc(b1-2)Man(a1-6)]Man(b1-4)GlcNAc(b1-4)[Fuc(a1-6)]GlcNAc
# How it was run: as §1
# [8] = biological target: Gal(a1-3)Gal(b1-3)GlcNAc(b1-6)GalNAc
# How it was run: as §1
# [9] = biological target: Gal(a1-3)Gal(b1-4)GlcNAc(b1-3)GalNAc
# How it was run: as §1
# [10] = biological target: Gal(b1-3)GlcNAc(b1-2)[Gal(b1-3)GlcNAc(b1-6)]Man(a1-6)[Gal(b1-3)GlcNAc(b1-2)Man(a1-3)]Man(b1-4)GlcNAc(b1-4)GlcNAc
# How it was run: as §1
# [11] = biological target: Gal(b1-3)[Fuc(a1-4)]GlcNAc(b1-6)GalNAc
# How it was run: as §1
# Gal(b1-4)Glc6S = biological target: Gal(b1-4)Glc6S
# How it was run: as §1
# [12] = biological target: Gal(b1-4)GlcNAc(b1-3)Gal(b1-3)GalNAc
# How it was run: as §1
# [13] = biological target: Gal(b1-4)GlcNAc(b1-3)Gal(b1-4)GlcNAc(b1-2)Man(a1-3)[Gal(b1-4)GlcNAc(b1-3)Gal(b1-4)GlcNAc(b1-2)Man(a1-6)]Man(b1-4)GlcNAc(b1-4)[Fuc(a1-6)]GlcNAc
# How it was run: as §1
# [14] = biological target: Gal(b1-4)GlcNAc(b1-3)Gal(b1-4)GlcNAc(b1-3)Gal(b1-4)GlcNAc(b1-3)Gal(b1-4)GlcNAc(b1-2)Man(a1-3)[Gal(b1-4)GlcNAc(b1-3)Gal(b1-4)GlcNAc(b1-3)Gal(b1-4)GlcNAc(b1-3)Gal(b1-4)GlcNAc(b1-2)Man(a1-6)]Man(b1-4)GlcNAc(b1-4)[Fuc(a1-6)]GlcNAc
# How it was run: as §1
# [15] = biological target: Gal(b1-4)GlcNAc(b1-6)[Gal(b1-4)GlcNAc(b1-3)]GalNAc
# How it was run: as §1
# Gal3S(b1-4)Glc6S = biological target: Gal3S(b1-4)Glc6S
# How it was run: as §1
# Gal3S(b1-4)GlcNAc = biological target: Gal3S(b1-4)GlcNAc
# How it was run: as §1
# GalNAc(b1-4)Gal(b1-4)Glc = biological target: GalNAc(b1-4)Gal(b1-4)Glc
# How it was run: as §1
# [16] = biological target: GalNAc(b1-4)GlcNAc(b1-2)Man(a1-3)[GalNAc(b1-4)GlcNAc(b1-2)Man(a1-6)]Man(b1-4)GlcNAc(b1-4)GlcNAc
# How it was run: as §1
# [17] = biological target: GlcNAc(a1-6)Gal(b1-4)GlcNAc
# How it was run: as §1
# [18] = biological target: GlcNAc(b1-3)Gal(b1-4)GlcNAc(b1-3)Gal(b1-4)GlcNAc(b1-2)Man(a1-3)[GlcNAc(b1-3)Gal(b1-4)GlcNAc(b1-3)Gal(b1-4)GlcNAc(b1-2)Man(a1-6)]Man(b1-4)GlcNAc(b1-4)[Fuc(a1-6)]GlcNAc
# How it was run: as §1
# [19] = biological target: GlcNAc(b1-3)Gal(b1-4)GlcNAc(b1-3)Gal(b1-4)GlcNAc(b1-3)Gal(b1-4)GlcNAc(b1-2)Man(a1-3)[GlcNAc(b1-3)Gal(b1-4)GlcNAc(b1-3)Gal(b1-4)GlcNAc(b1-3)Gal(b1-4)GlcNAc(b1-2)Man(a1-6)]Man(b1-4)GlcNAc(b1-4)[Fuc(a1-6)]GlcNAc
# How it was run: as §1
# [20] = biological target: Man(a1-2)Man(a1-2)Man(a1-6)[Man(a1-3)]Man
# How it was run: as §1
# [21] = biological target: Man(a1-3)[Man(a1-6)]Man(b1-4)GlcNAc(b1-4)[Fuc(a1-6)]GlcNAc
# How it was run: as §1
# [22] = biological target: Neu5Ac(a2-3)Gal(b1-3)GlcNAc(b1-3)GalNAc
# How it was run: as §1
# [23] = biological target: Neu5Ac(a2-3)Gal(b1-4)GlcNAc(b1-2)[Neu5Ac(a2-3)Gal(b1-4)GlcNAc(b1-6)]Man(a1-6)[Neu5Ac(a2-3)Gal(b1-4)GlcNAc(b1-2)Man(a1-3)][GlcNAc(b1-4)]Man(b1-4)GlcNAc(b1-4)GlcNAc
# How it was run: as §1
# [24] = biological target: Neu5Ac(a2-3)Gal(b1-4)GlcNAc(b1-3)Gal
# How it was run: as §1
# [25] = biological target: Neu5Ac(a2-3)Gal(b1-4)GlcNAc(b1-3)Gal(b1-4)GlcNAc(b1-3)GalNAc
# How it was run: as §1
# [26] = biological target: Neu5Ac(a2-3)Gal(b1-4)GlcNAc(b1-3)Gal(b1-4)[Fuc(a1-3)]GlcNAc
# How it was run: as §1
# [27] = biological target: Neu5Ac(a2-3)Gal(b1-4)GlcNAc(b1-6)[Neu5Ac(a2-3)Gal(b1-3)]GalNAc
# How it was run: as §1
# [28] = biological target: Neu5Ac(a2-3)Gal(b1-4)[Fuc(a1-3)]GlcNAc(b1-3)Gal(b1-4)GlcNAc
# How it was run: as §1
# [29] = biological target: Neu5Ac(a2-3)Gal(b1-4)[Fuc(a1-3)]GlcNAc(b1-3)GalNAc
# How it was run: as §1
# [30] = biological target: Neu5Ac(a2-3)Gal(b1-4)[Fuc(a1-3)]GlcNAc(b1-6)[Neu5Ac(a2-3)Gal(b1-3)]GalNAc
# How it was run: as §1
# [31] = biological target: Neu5Ac(a2-6)Gal(b1-4)GlcNAc(b1-2)Man(a1-3)[Man(a1-6)]Man(b1-4)GlcNAc(b1-4)GlcNAc
# How it was run: as §1
# [32] = biological target: Neu5Ac(a2-6)Gal(b1-4)GlcNAc(b1-2)Man(a1-3)[Neu5Ac(a2-6)Gal(b1-4)GlcNAc(b1-2)Man(a1-6)]Man(b1-4)GlcNAc(b1-4)GlcNAc
# How it was run: as §1
# [33] = biological target: Neu5Ac(a2-6)Gal(b1-4)GlcNAc(b1-2)Man(a1-3)[Neu5Ac(a2-6)Gal(b1-4)GlcNAc(b1-2)Man(a1-6)]Man(b1-4)GlcNAc(b1-4)[Fuc(a1-6)]GlcNAc
# How it was run: as §1
# [34] = biological target: Neu5Ac(a2-6)Gal(b1-4)GlcNAc(b1-3)Gal(b1-3)GlcNAc
# How it was run: as §1
# [35] = biological target: Neu5Ac(a2-6)Gal(b1-4)GlcNAc(b1-3)Gal(b1-4)GlcNAc(b1-3)Gal(b1-4)GlcNAc(b1-2)Man(a1-3)[Neu5Ac(a2-6)Gal(b1-4)GlcNAc(b1-3)Gal(b1-4)GlcNAc(b1-3)Gal(b1-4)GlcNAc(b1-2)Man(a1-6)]GalNAc
# How it was run: as §1
# [36] = biological target: Neu5Ac(a2-6)Gal(b1-4)GlcNAc(b1-3)Gal(b1-4)GlcNAc(b1-3)GalNAc
# How it was run: as §1
# [37] = biological target: Neu5Ac(a2-6)Gal(b1-4)GlcNAc(b1-3)[Neu5Ac(a2-6)Gal(b1-4)GlcNAc(b1-6)]GalNAc
# How it was run: as §1
# [38] = biological target: Neu5Ac(a2-8)Neu5Ac(a2-8)Neu5Ac(a2-3)[GalNAc(b1-4)]Gal(b1-4)Glc
# How it was run: as §1
# [39] = biological target: Neu5Gc(b2-6)Gal(b1-4)GlcNAc
# How it was run: as §1
binder,measurement,setting,value
B1,glycan array binding signal (z-score),Fuc(a1-2)Gal(b1-4)Glc,-1.4
same,glycan array binding signal (z-score),[1],2.88
same,glycan array binding signal (z-score),[2],1.3
same,glycan array binding signal (z-score),[3],1.07
same,glycan array binding signal (z-score),[4],-0.089
same,glycan array binding signal (z-score),[5],0.546
same,glycan array binding signal (z-score),[6],0.499
same,glycan array binding signal (z-score),[7],2.25
same,glycan array binding signal (z-score),[8],0.056
same,glycan array binding signal (z-score),[9],-0.034
same,glycan array binding signal (z-score),[10],3.15
same,glycan array binding signal (z-score),[11],-0.044
same,glycan array binding signal (z-score),Gal(b1-4)Glc6S,-0.759
same,glycan array binding signal (z-score),[12],-1.26
same,glycan array binding signal (z-score),[13],2.13
same,glycan array binding signal (z-score),[14],2.23
same,glycan array binding signal (z-score),[15],-0.361
same,glycan array binding signal (z-score),Gal3S(b1-4)Glc6S,0.151
same,glycan array binding signal (z-score),Gal3S(b1-4)GlcNAc,-0.117
same,glycan array binding signal (z-score),GalNAc(b1-4)Gal(b1-4)Glc,-0.531
same,glycan array binding signal (z-score),[16],0.638
same,glycan array binding signal (z-score),[17],-0.295
same,glycan array binding signal (z-score),[18],0.799
same,glycan array binding signal (z-score),[19],2.52
same,glycan array binding signal (z-score),[20],-0.459
same,glycan array binding signal (z-score),[21],2.1
same,glycan array binding signal (z-score),[22],0.617
same,glycan array binding signal (z-score),[23],-0.63
same,glycan array binding signal (z-score),[24],-0.734
same,glycan array binding signal (z-score),[25],-0.406
same,glycan array binding signal (z-score),[26],-0.82
same,glycan array binding signal (z-score),[27],-0.285
same,glycan array binding signal (z-score),[28],2.27
same,glycan array binding signal (z-score),[29],3
same,glycan array binding signal (z-score),[30],1.03
same,glycan array binding signal (z-score),[31],1.69
same,glycan array binding signal (z-score),[32],-0.027
same,glycan array binding signal (z-score),[33],2.07
same,glycan array binding signal (z-score),[34],0.896
same,glycan array binding signal (z-score),[35],2.02
same,glycan array binding signal (z-score),[36],0.381
same,glycan array binding signal (z-score),[37],-1.06
same,glycan array binding signal (z-score),[38],0.592
same,glycan array binding signal (z-score),[39],-0.624
